14 compounds from PubChem BioAssay (Tox21) can be followed below.

Assay [1] can be described thus: qHTS assay to identify small molecule agonists of the RXR signaling pathway - cell viability counter screen (AID 1159529). Further: nearly all actives have a fitted effect of over 50% in size. Further: potency means the concentration at half of the fitted maximal effect. In short, it runs like this: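 RXR-alpha-UAS-bla HEK 293T cells in medium with 2% charcoal-stripped FBS were preincubated 5 hr, then exposed to compounds for 16 hr at 37 C. Viability was read as CellTiter-Glo luminescence after 30 min at room temperature.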
In general terms: In qHTS, concentration-response curves come from the screen itself.

Assay [2] is described as follows: qHTS assay to identify small molecule antagonists of the retinoic acid receptor (RAR) signaling pathway (AID 1159552; further: nearly all actives have a fitted effect of over 50% in size; further: potency means the concentration at half of the fitted maximal effect). An outline of the steps:
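RARE-luc C3RL4 cells; cpds + 1 uM (final) retinol, 6 hr, 37 C/5% CO2; luciferase reagent, 30 min RT, luminescence readout. Inhibitors of retinol-driven signal scored.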

The nature of assay [3]: qHTS assay to identify small molecule antagonists of the retinoid acid receptor (RAR) signaling pathway - cell viability counter screen (AID 1159551). Further: nearly all actives have a fitted effect of over 35% in size. Further: potency means the concentration at half of the fitted maximal effect. In short, it runs like this: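 C3RL4 cells were seeded overnight at 37 C, then treated with compounds plus 1 uM (final) retinol for 6 h at 37 C. Viability was read as ATP by CellTiter-Glo luminescence after 30 min at room temperature.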

Assay [4] can be described thus: qHTS assay to identify small molecule agonists of the retinoic acid receptor (RAR) signaling pathway (AID 1159553). An outline of the steps:
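C3RL4 cells carrying a RARE luciferase reporter were plated overnight at 37 C, then exposed to compounds in DMSO for 6 hr at 37 C and 5% CO2. Luminescence was read 30 min after luciferase reagent addition at room temperature.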

A short description of assay [5]: qHTS assay to identify small molecule antagonists of the estrogen related receptor (ERR) signaling pathway - cell viability counter screen (AID 1224818).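 Further: series mostly up to about 46 µM; viability measured after 17.5 h of compound exposure.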 An outline of the steps: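 ERR reporter cells plated 6 h at 37 C/5% CO2, then compounds in DMSO pin-transferred and incubated 17.5 h at 37 C. Viability read as CellTiter-Fluor fluorescence after 30 min at 37 C.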

The nature of assay [6]: qHTS assay to identify small molecule antagonists of the estrogen related receptor signaling pathway with the pleiotropic PPARgamma coactivator (PGC) cell viability counter screen (AID 1224822; further: series mostly up to about 46 µM). An outline of the steps:
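PGC/ERR cells were seeded at 2,000 cells/well, rested 6 h at 37 C/5% CO2, then given compounds in DMSO by pin tool and incubated 17.5 h at 37 C. Viability came from CellTiter-Fluor fluorescence after 30 min.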

Several values for one entry are separate records, joined by “and”; a condition that tells them apart may be missing. Equal entries are not always repeated. Results filed as inconclusive are left out. Activity calls are given as the source filed them. The call rests on the fitted dose curve; in most records, active means well fitted curve in the direction sought with a large enough effect in the repeat runs; inconclusive means weak or mixed curves; inactive means no such curve, though single readings can be large; an effect the other way counts as inactive or inconclusive.

In the case of `CC(C)N(C(=O)CCl)c1ccccc1`, the Potency in assay [1] was 24.5 µM (active); in assay [2], 27.3 µM (active) and 30.6 µM (active).

As to `CCc1cccc(C)c1N(C(=O)CCl)[C@@H](C)COC`, the Potency result in assay [1], in assay [3] and in assay [4] was “inactive” throughout.

Take `CN1[C@@H]2CC[C@H]1CC(O)C2` (stereo partly drawn): the Potency result in assay [1], in assay [3], in assay [2] and in assay [4] was “inactive” each time.

With `COc1c2c(cc3c1OCO3)CCN(C)C2`, the Potency result in assay [1], in assay [3] and in assay [4] was “inactive” in each case.

`O=C(N[C@H]1N=C(c2ccccc2F)c2cccc3c2N(CC3)C1=O)c1cc2ccccc2[nH]1`: the Potency result in assay [1], in assay [3], in assay [2] and in assay [4] was “inactive” each time.

Regarding `COc1nc(C)nc(NC(=O)NS(=O)(=O)c2ccccc2Cl)n1`, the Potency result in assay [1], in assay [3], in assay [2] and in assay [4] was “inactive” throughout.

On to `Nc1ccc(Cl)cc1C(=O)c1ccccc1F`, for which the Potency result in assay [1], in assay [3] and in assay [4] was “inactive” each time.

For `COC(=O)c1ccccc1S(=O)(=O)NC(=O)Nc1nc(C)nc(OC)n1`, the Potency entry in assay [1], in assay [3], in assay [2] and in assay [4] was “inactive” each time.

For `O=[N+]([O-])c1ccc(CCl)cc1`, the Potency entry in assay [1], in assay [3], in assay [2] and in assay [4] was “inactive” in each case.

With `[O]=[Cr](=[O])([OH])[O][Cr](=[O])(=[O])[OH]`, the Potency in assay [1] was 0.0027 µM (active); in assay [3], 17.4 µM (active) and 27.3 µM (active). The Potency result in assay [4] is “inactive”.

For `CC(Cc1ccc(O)cc1)NCC(O)c1cc(O)cc(O)c1` (stereo not drawn), the Potency result in assay [1], in assay [3], in assay [5] and in assay [6] was “inactive” in each case.

For the compound `CCC1COC(Cn2cncn2)(c2ccc(Cl)cc2Cl)O1` (stereo not drawn), the Potency entry in assay [1], in assay [3] and in assay [4] was “inactive” each time.

`O=c1[nH]c2cc(Cl)ccc2n1C1CCNCC1`: the Potency result in assay [1], in assay [3], in assay [2] and in assay [4] was “inactive” each time.

With `CCOP(=S)(OCC)SC(CCl)N1C(=O)c2ccccc2C1=O` (stereo not drawn), the Potency entry in assay [1], in assay [3] and in assay [4] was “inactive” each time.
